Compound activity from PubChem BioAssay.
rat GALR2 ag = agonists of rat galanin receptor 2 (GALR2); hit rate 0.5% among 16,000; AID 833; O08726; activation, % at 10 µM; cell-based GALR2 agonist screen; in the data active = activation above about 15%
Nox1 inhibitor = inhibitors of human NADPH oxidase 1 (Nox1); HT29 cells, luminol chemiluminescence ROS; inhibition, % at 6.7 µM; hit rate 0.81% among 16,000
Target sequence (Q9Y5S8 whole entry, looked up): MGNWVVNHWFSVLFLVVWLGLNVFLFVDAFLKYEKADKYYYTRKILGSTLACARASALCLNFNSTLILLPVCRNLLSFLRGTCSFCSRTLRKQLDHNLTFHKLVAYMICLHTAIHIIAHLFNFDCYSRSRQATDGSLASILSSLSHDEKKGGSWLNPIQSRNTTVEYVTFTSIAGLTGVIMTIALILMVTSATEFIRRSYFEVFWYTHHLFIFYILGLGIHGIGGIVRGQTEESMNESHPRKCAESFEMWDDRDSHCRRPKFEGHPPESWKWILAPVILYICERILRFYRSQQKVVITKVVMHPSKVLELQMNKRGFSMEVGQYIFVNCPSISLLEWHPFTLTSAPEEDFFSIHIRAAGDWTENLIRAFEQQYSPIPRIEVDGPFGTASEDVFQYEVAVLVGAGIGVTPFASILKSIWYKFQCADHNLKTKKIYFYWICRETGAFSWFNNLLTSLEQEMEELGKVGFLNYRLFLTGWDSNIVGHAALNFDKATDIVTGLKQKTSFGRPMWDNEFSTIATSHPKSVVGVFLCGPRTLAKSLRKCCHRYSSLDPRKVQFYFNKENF
Luminol counter = luminol signal inhibition, Nox1 inhibitor counter-screen; HRP/luminol/H2O2 chemiluminescence counterscreen; inhibition, % at 6.7 µM; hit rate 0.4% among 16,000; also: reference of the scale not given here
* marks the source's active call; other numbers are inactive results. In the library only some 1.6% were active in any assay of this set; here they are far more common. Rule as the data show it, unless noted: active = inhibition above about 75%; inactive = the rest.

SMILES	rat GALR2 ag	Nox1 inhibitor	Luminol counter
COc1cc2cc(C(=O)N3CCN(Cc4ccc5c(c4)OCO5)CC3)c(=O)oc2cc1OC	-7	8	-7
CCOC(=O)C1CCN(c2ccccc2CN2CCCc3cc(C)ccc32)CC1	-10	20	-3
COCCCNC(=S)Sc1ccc(Cl)cc1	-5	-12	-4
Cc1nnsc1-c1onc(C)c1-c1nc(-c2ccc([N+](=O)[O-])o2)no1	-5	-39	3
O=C(O)/C=C/C(=O)Nc1ccc2c(c1)OCO2	-2	-15	1
CCOC(=O)COc1nc(-c2cccs2)cc(-c2ccco2)c1C#N	-8	-14	3
N#C/C(=C\c1ccc(O)cc1)c1ccc([N+](=O)[O-])cc1	-8	0	101*
C=CCn1c(SCC(=O)NNC(=S)NC)nnc1-c1ccccc1	-4	-11	89*
N#Cc1c(-c2cccs2)nc(Nc2ccccc2)[nH]c1=O	-6	-49	0
O=C(CSc1ccccn1)c1cc(Cl)sc1Cl	-5	29	9
S=c1[nH]nc(Cc2ccsc2)n1Cc1ccccc1	-6	21	93*
ON/C=N/c1nnc(Cc2ccc(F)cc2)s1	-4	-23	1
CCOC(=O)c1c(NC(=O)c2cc(S(=O)(=O)C(C)C)c(SC)s2)sc(C)c1C	4	9	-6
S=C(Nc1ccc(Cl)cc1)Nc1ccc(-c2csnn2)cc1	-4	3	-19
O=[N+]([O-])c1cc(C(F)(F)F)ccc1Oc1ccc2nonc2c1	-6	29	0
Cc1ccc(C(C)NC2(C#N)C3CC4CC(C3)CC2C4)c(C)c1 (stereo not given)	-4	-6	-7
Cc1nc(-c2ccc(S(=O)(=O)N3CCCN(CCc4ccccc4)CC3)s2)cs1	-1	-5	-1
O=C(Oc1ccccc1N1CCOCC1)c1cccs1	-5	98*	-1
CCOC(=O)/C(C#N)=C/Nc1cc(F)ccc1C	-8	-14	-1
Cc1nccc(-c2cccc([N+](=O)[O-])c2)n1	-5	17	-6
O=C(CSc1ccccc1[N+](=O)[O-])NNC(=S)Nc1cccc(C(F)(F)F)c1	-3	-50	3
CC(NC(=S)N/N=C/c1cc(Cl)cc(Cl)c1O)c1ccccc1 (stereo not given)	27*	-38	-1
S=c1[nH]nc(CSc2nc(-c3ccccc3)cn2-c2ccccc2)n1-c1ccccc1	-8	-12	2
Cc1nnsc1-c1n[nH]c(=S)n1C1CC1	-5	12	99*
CCN(CC)CCN1CNC(=S)NC1	-8	-29	4
SMILES	rat GALR2 ag	Nox1 inhibitor	Luminol counter
O=C(c1ccccc1)c1nn(-c2ccc(C(F)(F)F)cc2)ccc1=O	-2	4	2
O=[N+]([O-])c1cc(C(F)(F)F)ccc1Oc1ccc(-c2nnco2)cc1	-6	77*	-1
CC1CN(c2ccc(NS(=O)(=O)c3ccccc3)cc2C(=O)O)CC(C)O1 (stereo not given)	-1	84*	41
Cc1ccc(S(=O)(=O)Nc2ccccc2N2CCCCC2)cc1Cl	-10	-15	9
O=C(Oc1ccccc1N1CCCCC1)c1ccco1	-6	83*	8
COC(=O)c1ccc(S(=O)(=O)Nc2ccc(N3CCOCC3)cc2)n1C	-7	91*	40
COc1ccc(Br)c(C(=O)Nc2c(F)cccc2F)c1	0	6	-5
CC(=O)Nc1cc(N=Cc2cc(Cl)cc(Cl)c2O)ccc1C	5	-79	-1
O=C(O)c1ccccc1C(=O)c1ccc(Sc2ccccc2)c([N+](=O)[O-])c1	-2	-11	-3
OCCNC(=S)Nc1ccc(C2CCCCC2)cc1	-5	-49	1
O=C(NNC(=O)c1cccc(C(F)(F)F)c1)c1ccncc1	-5	-35	3
CC(C)(C)OC(=O)N[C@@H](Cc1ccccc1)c1n[nH]c(=S)n1CC1CCCO1 (stereo not given in full)	-7	14	97*
COCCCNC(=S)Nc1ccc(C)cc1	-5	10	-5
Oc1c(Cl)cc(Cl)cc1/C=N/NC(=S)NNc1ccccc1	-3	59	16
CC(C)(C)C(=O)NNC(=O)c1cc(C(C)(C)C)nn1Cc1ccccc1	-8	-31	2
O=S(=O)(Nc1ccc(N2CCN(c3ccc(C(F)(F)F)cn3)CC2)nc1)c1cccc(Cl)c1	-9	8	5
O=c1[nH]c2ccccc2c(=O)n1CCSc1nc2ccccc2o1	-5	17	-5
O=C1c2ccccc2C(=O)N1CNc1ccc(N2CCOCC2)cc1	-6	98*	-4
O=C(NNc1cccc(Cl)c1)c1cccnc1Oc1ccccc1	-8	41	100*
CSc1nccc(-c2ccc(S(=O)(=O)N(CCC#N)Cc3ccco3)s2)n1	-5	-26	2
O=C(CSCCCN1CCN(c2cccc(Cl)c2)CC1)N/N=C\c1cccs1	-9	-40	-1
O=C(NNC(=O)c1cccnc1Oc1ccccc1)c1cccnc1Oc1ccccc1	-5	5	-4
Cn1c(-c2cc(C(C)(C)C)nn2Cc2ccc(F)cc2)n[nH]c1=S	-6	5	99*
O=C1CC2(CCc3ccccc32)C(=O)N1CN1CCSCC1 (stereo not given)	-3	1	-4
CC1(C)c2cc(O)ccc2OC1N1CCOCC1 (stereo not given)	-5	85*	96*
SMILES	rat GALR2 ag	Nox1 inhibitor	Luminol counter
COC(=O)CC(CC(=O)OC)(c1cc(C)c(O)c(C)c1)c1cc(C)c(O)c(C)c1	0	21	77*
NS(=O)(=O)c1ccc(NC(=O)c2cc(F)cc3c2OCOC3)cc1	-5	-32	-1
O=C(Nc1ccc(Cl)cc1)Oc1ccccc1N1CCSCC1	-3	92*	4
COc1cc2ccc(=O)oc2cc1OC	-6	18	-8
c1ccc(N2CC3CCc4ccccc4C3=N2)cc1 (stereo not given)	23*	-33	-18
O=C(NC1CCCCNC1=O)c1ccc2nsnc2c1 (stereo not given)	-5	27	-7
O=S(=O)(Nc1ccc(N2CCCCC2)cc1)c1ccccc1	-6	101*	13
O=C(CCc1ccc(O)cc1)NNc1c([N+](=O)[O-])cc(C(F)(F)F)cc1[N+](=O)[O-]	-5	28	-4
OC(CNCCNc1ccc(C(F)(F)F)cn1)CSc1ccc(F)cc1 (stereo not given)	-3	7	-5
c1ccc2c(c1)CCC/C2=N\NC1=NCCN1	-3	-18	2
O=S(=O)(c1ccc(Cl)cc1)N1CCSCC1	-5	-8	0
COc1ccc(CNC(=S)NCCCO)cc1	-3	-51	98*
N/C(=N\O)c1c(-c2ccccc2)cc(-c2ccc(F)cc2)[nH]c1=O	-1	-15	-1
C=CCn1c(SCC(=O)N2CCc3ccccc32)nnc1-c1ccc(Cl)cc1	4	-30	-1
S=c1[nH]nc(Cc2n[nH]c(=S)n2-c2ccccc2)n1-c1ccccc1	-7	-28	95*
CCOC(=O)C(=CNNc1ccnc2cc(Cl)ccc12)C(=O)OCC	-3	84*	3
CC1=C(C(=O)OC2CCCN(C)C2)C2(O)C(=O)c3ccccc3C2(O)N1 (stereo not given)	-2	-72	4
CN(C)c1ccc2nsnc2c1[N+](=O)[O-]	-2	38	11
CS(=O)(=O)/C(C#N)=C/c1ccccc1OCc1c(Cl)cccc1Cl	18*	21	-8
